# CHX counter: counter-screen hit for Shiga toxin inhibitors, cycloheximide; cell reporter, cycloheximide protein synthesis inhibition counterscreen; max response, %; hit rate 12% among 300,000; in the data active = max response mostly above about 13%, no sharp cut-off; inactive = mostly below about 14%; also: read at 38.3 µM for the half of the compounds with a filed dose; 0% is about no effect
# Shiga inhibitor: inhibitors of Shiga toxin in Vero cells; Vero cells, Shiga toxin protein synthesis inhibition reporter; inhibition, % at 38.7 µM; hit rate 9.2% among 290,000; AID 2315; in the data active = inhibition mostly above about 28%, no sharp cut-off; inactive = mostly below about 43%; also: 0% is about no effect
# AmpC inh no detg: inhibitors of E. coli AmpC beta-lactamase without detergent | AmpC nitrocefin hydrolysis, absorbance 480 nm, 0.0001% Triton | Potency, µM (titrated, usually from 57.1 µM), for inactives: at the highest dose activity change, negative = inhibition, hits mostly inhibitors | hit rate 0.52% among 330,000 | AID 485341;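 also: potency is read from the fitted curve at half-maximal effect; plate controls were no compound for no effect and no enzyme for full effect; nearly all actives have a fitted effect of over 20% in size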
# Target sequence (P00811 whole entry, looked up): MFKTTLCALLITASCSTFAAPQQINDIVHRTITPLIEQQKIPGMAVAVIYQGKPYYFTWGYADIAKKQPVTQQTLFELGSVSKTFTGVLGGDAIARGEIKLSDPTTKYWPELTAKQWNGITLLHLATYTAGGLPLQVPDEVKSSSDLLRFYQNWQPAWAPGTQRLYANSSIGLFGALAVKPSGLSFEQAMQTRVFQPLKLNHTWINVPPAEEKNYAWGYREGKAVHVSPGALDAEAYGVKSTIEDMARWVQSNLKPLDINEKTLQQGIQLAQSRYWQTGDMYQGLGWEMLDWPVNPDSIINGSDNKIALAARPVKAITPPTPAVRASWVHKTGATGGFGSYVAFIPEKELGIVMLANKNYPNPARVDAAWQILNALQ
#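 20 mM phosphate pH 7.0 + 0.01% (detergent screen) or 0.0001% Triton X-100; 5.3 nM AmpC reagent; cpd preinc 15 min RT; nitrocefin (800 uM stock) to start; A480 q20 s × 4 min; Activity was normalised to no-enzyme and no-compound control wells.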
# NS1 function inh: influenza NS1 inhibition | AID 2326 | Potency, µM (titrated, usually from 46.1 µM), inactives show at the highest dose activity, positive = more growth | hit rate 0.4% among 270,000; calls by dose curve; also: potency is read from the fitted curve at half-maximal effect; actives are rising curves; nearly all actives have a fitted effect of over 50% in size
#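 OD600 was taken as the measure of yeast growth restored by compound in an NS1-expressing S. cerevisiae strain. Cells had been washed out of glucose medium and diluted 1:100 into galactose -URA medium, pH 6.0.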
# AmpC detergent: inhibitors of E. coli AmpC beta-lactamase with detergent. Potency, µM (doses to about 114 µM), for inactives: at the highest dose activity change, negative = inhibition, hits mostly inhibitors. AID 485294. P00811. hit rate 0.041% among 370,000. AmpC hydrolysis of nitrocefin, absorbance 480 nm, 0.01% Triton;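 also: potency is read from the fitted curve at half-maximal effect; 0% = no-compound wells and -100% = no-enzyme wells; nearly all actives have a fitted effect of over 25% in size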
#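 20 mM phosphate pH 7.0 + 0.01% (detergent screen) or 0.0001% Triton X-100; 5.3 nM AmpC reagent; cpd preinc 15 min RT; nitrocefin (800 uM stock) to start; A480 q20 s × 4 min; Activity was normalised to no-enzyme and no-compound control wells.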
# Active calls of the source: *; ? = inconclusive; · = not tested or not shown. This is one part of a sample in which hits are shown more often than they occur. Unless noted, calls follow the shape of the dose curve; as a rule, active = well fitted curve in the direction sought with a large enough effect; inconclusive = small, poorly fitted or top-dose-only effect, or another doubt; inactive = no such curve, though single readings can be large; an effect the other way counts as inactive or inconclusive.
SMILES,CHX counter,Shiga inhibitor,AmpC inh no detg,NS1 function inh,AmpC detergent
Cc1ccc(O)c(C(=O)c2cc(C#N)c(=O)n(-c3c(C)n(C)n(-c4ccccc4)c3=O)c2)c1,-2.4,-5.8,-5.9%,2.0%,-11.8%
CN(C)/C=N/c1cnc(C(=O)c2ccc(Cl)cc2)n1C,44.5*,82.9*,1.8%,-79.8%,-9.0%
COc1ccc(NC2CCCN(C(=O)c3csc(C(C)C)n3)C2)cc1 (stereo unspecified),-1.5,-12.9,-14.5%,?,-9.1%
COc1ccc(C(=O)N2CCN(Cc3cc(=O)n4nc(-c5ccccc5C)sc4n3)CC2)cc1OC,·,·,·,·,3.5%
O=C(Nc1ccon1)c1sc2cc(F)ccc2c1Cl,33.4*,75.4*,-13.2%,4.5%,?
Cc1ccccc1CN1c2ccccc2-c2nc(SCC(=O)c3ccccc3)ncc2S1(=O)=O,·,·,·,·,-3.6%
COc1ccc(NC(=O)CNC(=O)c2ccco2)cc1,50.6*,72.6*,1.6%,-1.8%,-0.2%
O=C(NC1C=CS(=O)(=O)C1)c1sc2ccccc2c1Cl (stereo unspecified),17.3*,32.1,-22.7%,-6.6%,-11.7%
CCN(CC)S(=O)(=O)c1cc(C(=O)Nc2ccccc2[N+](=O)[O-])ccc1Cl,27.1*,41.4*,-50.7%,7.3%,-2.8%
CC(=O)c1c(Nc2ccc3c(c2)OCCO3)oc(C)cc1=O,52.5*,117.9*,0.2%,-61.7%,-13.8%
Cc1ccc(C2=CSC3=NNC4(CCCCC4)NN23)cc1,52.9*,88.1*,-32.5%,·,6.9%
CN(/N=C/c1cc(Cl)cc(Cl)c1O)c1c(Cl)cccc1[N+](=O)[O-],-1.3,2.4,-43.7%,3.8%,-5.0%
COc1ccc(CNc2cccc(C)n2)c(O)c1,3.0,10.7,-6.8%,6.6%,?
CCCCNC(=S)NNC(=O)c1ccc(Br)o1,0.3,1.6,-7.4%,-4.2%,8.5%
COC(=O)c1ccc(NC(=O)c2ccc3c(c2)OCO3)cc1,24.4*,42.6*,-9.7%,-1.9%,-2.2%
CCCCOc1ccc(CNC(=O)c2cnc3sc(N4CCCCCC4)nn3c2=O)cc1,·,·,·,·,21.7%
O=C(Cc1ccccc1)Nc1ccc2[nH]ncc2c1,20.7*,22.5,-26.4%,10.3%,2.2%
CCN(CC)c1ccc(/C=c2\sc3nc4ccccc4n3c2=O)c(O)c1,18.6,38.0*,-26.5%,·,3.4%
Cc1cc(-c2onc3ccc(Cl)cc23)ccc1O,27.1*,49.6*,?,20.2%,-10.0%
CC(C)=NOC(=O)c1ccc(-c2ccccc2)cc1,9.4,30.2,-11.7%,-39.7%,-12.0%
O=C(O)c1ccc(-c2nc(-c3cccc(C(F)(F)F)c3)cs2)cc1,6.9,79.0,-18.6%,·,1.0%
O=C(Nc1ccc2nc(-c3ccco3)[nH]c2c1)c1ccco1,33.2*,45.0*,-23.4%,-46.6%,-8.0%
O=C(c1cccc(F)c1)N1CCc2ccccc21,4.7,-9.1,-6.2%,-13.7%,-0.4%
O=C(CSc1ccccn1)Nc1ccc(NC(=O)CSc2ccccn2)cc1,0.5,-6.0,-23.9%,1.2%,-0.3%
Cc1cccc(OCC(=O)O/N=C(\N)c2ccccn2)c1,51.6*,62.5*,-15.7%,-75.8%,-0.3%
SMILES,CHX counter,Shiga inhibitor,AmpC inh no detg,NS1 function inh,AmpC detergent
COc1ccc(Cl)cc1NC(=O)c1c(C(=O)Nc2cccc(C)c2C)sc2nc(C)cc(=O)n12,·,·,·,·,16.5%
C/C(=N\Nc1nc(Cl)c(Cl)cc1Cl)c1ccc(S(=O)(=O)NCc2ccco2)cc1,68.6*,122.4*,-30.5%,-15.8%,-5.0%
O=C(N/N=C\C=C\c1ccc2c(c1)OCO2)c1ccc(F)cc1,19.8,45.6,-34.3%,·,-15.0%
CCOc1ccc(NC(=O)c2cccc(NC(=O)c3ccccc3)c2)cc1,17.2*,53.1*,-30.4%,13.2%,-4.8%
COc1ccc2c(Cl)c(-c3nnc4n3CCCCC4)sc2c1,24.8*,33.7,76.4%,-57.2%,-14.0%
COc1ccc(-c2noc(-c3nnn(-c4cc(C)ccc4C)c3N)n2)cc1,·,·,·,·,12.5%
O=C(O)Cn1nc(-c2ccccc2)ccc1=O,-3.4,-6.0,-2.2%,20.6%,-11.3%
CS(=O)(=O)NCCSc1cc(C(F)(F)F)nc2ccccc12,-1.2,-8.7,-18.1%,1.8%,-0.1%

# Screening data deposited in PubChem by National Center for Advancing Translational Sciences (NCATS).
